Data: publication PMC7862700, “An all-to-all approach to the identification of sequence-specific readers for epigenetic DNA modifications on cytosine”

Columns and labels:
Test in all cases: DAPPL (digital affinity profiling via proximity ligation, sequencing); 10 mM Tris-HCl pH 7.5, 50 mM NaCl, 1 mM DTT, 4% glycerol, room temperature, 30 min; GST-TFs on glutathione beads, 16-mer random dsDNA library, 0.1% formaldehyde crosslink after washing; high values mean tight binding
Settings in all cases: protein: recombinant; tags: N-terminal GST; dsDNA, one strand shown
GABPA = target: T1, GABPA (Homo sapiens, UniProt Q06546 1-454)
T1 sequence: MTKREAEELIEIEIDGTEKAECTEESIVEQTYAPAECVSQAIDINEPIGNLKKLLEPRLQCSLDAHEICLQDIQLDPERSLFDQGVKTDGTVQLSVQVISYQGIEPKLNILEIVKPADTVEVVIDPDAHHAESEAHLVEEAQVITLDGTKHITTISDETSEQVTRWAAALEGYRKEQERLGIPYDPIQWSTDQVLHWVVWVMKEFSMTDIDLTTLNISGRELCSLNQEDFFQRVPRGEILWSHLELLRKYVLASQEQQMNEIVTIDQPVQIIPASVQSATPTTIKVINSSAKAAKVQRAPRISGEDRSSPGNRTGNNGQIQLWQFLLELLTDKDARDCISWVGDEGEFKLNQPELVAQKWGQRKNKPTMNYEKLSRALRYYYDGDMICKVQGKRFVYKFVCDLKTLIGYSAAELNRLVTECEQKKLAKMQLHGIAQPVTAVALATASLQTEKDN
Procedure, shortened: (§1)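 A tag-only sample was pooled with DNA-barcoded human transcription factors that had been expressed in yeast as GST fusions and captured on glutathione beads. The pools were incubated for 30 min at room temperature with 200 nmole of a random double-stranded 16-mer DNA library in Tris/NaCl/DTT/glycerol buffer, then washed, crosslinked with 0.1% formaldehyde, proximity-ligated (BsaI/T4 ligase, 1 h, 37 °C), PCR-amplified and sequenced on an Illumina NextSeq500. Binding signal is each hexamer's read frequency for a factor divided by its frequency for the tag-only sample.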

ERG = target: T2, ERG (Homo sapiens, UniProt P11308 1-479)
T2 sequence: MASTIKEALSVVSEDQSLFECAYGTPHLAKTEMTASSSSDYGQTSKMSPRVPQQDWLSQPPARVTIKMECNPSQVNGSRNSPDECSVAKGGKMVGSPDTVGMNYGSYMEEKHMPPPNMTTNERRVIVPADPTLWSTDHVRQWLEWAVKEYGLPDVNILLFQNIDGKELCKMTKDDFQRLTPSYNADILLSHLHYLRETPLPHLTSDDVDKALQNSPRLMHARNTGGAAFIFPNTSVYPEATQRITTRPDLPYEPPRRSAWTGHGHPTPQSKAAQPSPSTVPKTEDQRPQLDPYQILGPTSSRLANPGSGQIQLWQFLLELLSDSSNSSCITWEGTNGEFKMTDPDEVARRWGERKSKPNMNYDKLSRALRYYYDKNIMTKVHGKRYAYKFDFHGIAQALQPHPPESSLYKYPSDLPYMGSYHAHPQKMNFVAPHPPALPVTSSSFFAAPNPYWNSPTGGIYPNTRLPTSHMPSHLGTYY
Procedure, shortened: as §1

ELF1 = ELF1 (Homo sapiens, UniProt P32519 1-619)
Chain of ELF1 (P32519 whole entry): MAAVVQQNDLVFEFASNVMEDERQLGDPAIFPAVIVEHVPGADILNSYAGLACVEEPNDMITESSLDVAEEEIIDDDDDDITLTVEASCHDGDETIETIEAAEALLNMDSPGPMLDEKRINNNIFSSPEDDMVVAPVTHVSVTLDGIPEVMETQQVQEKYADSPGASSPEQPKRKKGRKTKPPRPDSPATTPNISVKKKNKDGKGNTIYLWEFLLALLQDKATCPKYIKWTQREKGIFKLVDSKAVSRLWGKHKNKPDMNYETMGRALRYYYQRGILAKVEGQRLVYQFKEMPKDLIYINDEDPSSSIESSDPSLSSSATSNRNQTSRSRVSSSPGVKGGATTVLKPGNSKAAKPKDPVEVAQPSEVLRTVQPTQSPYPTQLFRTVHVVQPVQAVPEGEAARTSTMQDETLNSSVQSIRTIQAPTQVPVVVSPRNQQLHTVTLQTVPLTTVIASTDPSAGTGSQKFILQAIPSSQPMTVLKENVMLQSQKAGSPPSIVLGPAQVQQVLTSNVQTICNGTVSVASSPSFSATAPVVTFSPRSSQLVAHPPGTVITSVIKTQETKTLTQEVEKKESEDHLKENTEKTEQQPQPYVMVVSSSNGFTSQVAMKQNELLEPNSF
Procedure, shortened: as §1

EHF = target: T3, EHF (Homo sapiens, UniProt Q9NZC4 1-300)
T3 sequence: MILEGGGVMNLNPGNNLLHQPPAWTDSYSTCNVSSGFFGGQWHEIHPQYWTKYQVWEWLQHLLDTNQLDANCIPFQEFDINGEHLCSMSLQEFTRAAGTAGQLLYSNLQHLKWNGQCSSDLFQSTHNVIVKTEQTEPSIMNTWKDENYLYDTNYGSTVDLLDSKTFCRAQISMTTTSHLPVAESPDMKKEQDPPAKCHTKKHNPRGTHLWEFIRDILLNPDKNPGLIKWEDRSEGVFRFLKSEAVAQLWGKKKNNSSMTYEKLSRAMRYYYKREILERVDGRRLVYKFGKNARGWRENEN
Procedure, shortened: as §1

SPIB = SPIB (Homo sapiens, UniProt Q01892 1-262)
Chain of SPIB (Q01892 whole entry): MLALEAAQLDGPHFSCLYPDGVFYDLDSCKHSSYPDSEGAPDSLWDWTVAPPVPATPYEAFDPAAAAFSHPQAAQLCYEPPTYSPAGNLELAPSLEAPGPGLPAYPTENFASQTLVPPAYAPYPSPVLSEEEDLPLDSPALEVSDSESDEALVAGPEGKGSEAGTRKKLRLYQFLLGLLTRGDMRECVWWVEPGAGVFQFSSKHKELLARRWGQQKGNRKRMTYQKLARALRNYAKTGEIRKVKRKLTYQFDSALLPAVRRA
Procedure, shortened: as §1

FEV = target: T4, FEV (Homo sapiens, UniProt Q99581 1-238)
T4 sequence: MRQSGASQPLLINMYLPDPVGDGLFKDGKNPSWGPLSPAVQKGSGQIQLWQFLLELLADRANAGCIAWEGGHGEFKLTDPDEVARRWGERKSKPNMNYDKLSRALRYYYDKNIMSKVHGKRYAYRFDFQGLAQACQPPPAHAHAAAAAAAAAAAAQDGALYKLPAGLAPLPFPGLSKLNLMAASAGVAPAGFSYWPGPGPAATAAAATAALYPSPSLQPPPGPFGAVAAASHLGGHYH
Procedure, shortened: as §1

ETV5 = ETV5 (Homo sapiens, UniProt P41161 1-510)
Chain of ETV5 (P41161 whole entry): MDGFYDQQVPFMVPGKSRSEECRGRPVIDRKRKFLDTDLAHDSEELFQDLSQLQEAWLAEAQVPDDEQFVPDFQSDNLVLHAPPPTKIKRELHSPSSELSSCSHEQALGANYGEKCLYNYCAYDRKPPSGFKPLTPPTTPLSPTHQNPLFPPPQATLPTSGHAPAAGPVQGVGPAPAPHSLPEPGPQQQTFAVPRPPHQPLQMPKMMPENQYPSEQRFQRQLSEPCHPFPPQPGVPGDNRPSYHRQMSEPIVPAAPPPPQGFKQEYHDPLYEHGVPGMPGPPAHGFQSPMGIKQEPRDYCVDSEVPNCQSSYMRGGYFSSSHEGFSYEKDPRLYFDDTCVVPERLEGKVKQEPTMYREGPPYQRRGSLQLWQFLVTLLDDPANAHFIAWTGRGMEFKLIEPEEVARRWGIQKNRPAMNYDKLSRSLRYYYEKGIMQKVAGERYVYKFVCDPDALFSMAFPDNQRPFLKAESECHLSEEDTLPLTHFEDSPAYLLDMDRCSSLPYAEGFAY
Procedure, shortened: as §1

ELF4 = ELF4 (Homo sapiens, UniProt Q99607 1-663)
Chain of ELF4 (Q99607 whole entry): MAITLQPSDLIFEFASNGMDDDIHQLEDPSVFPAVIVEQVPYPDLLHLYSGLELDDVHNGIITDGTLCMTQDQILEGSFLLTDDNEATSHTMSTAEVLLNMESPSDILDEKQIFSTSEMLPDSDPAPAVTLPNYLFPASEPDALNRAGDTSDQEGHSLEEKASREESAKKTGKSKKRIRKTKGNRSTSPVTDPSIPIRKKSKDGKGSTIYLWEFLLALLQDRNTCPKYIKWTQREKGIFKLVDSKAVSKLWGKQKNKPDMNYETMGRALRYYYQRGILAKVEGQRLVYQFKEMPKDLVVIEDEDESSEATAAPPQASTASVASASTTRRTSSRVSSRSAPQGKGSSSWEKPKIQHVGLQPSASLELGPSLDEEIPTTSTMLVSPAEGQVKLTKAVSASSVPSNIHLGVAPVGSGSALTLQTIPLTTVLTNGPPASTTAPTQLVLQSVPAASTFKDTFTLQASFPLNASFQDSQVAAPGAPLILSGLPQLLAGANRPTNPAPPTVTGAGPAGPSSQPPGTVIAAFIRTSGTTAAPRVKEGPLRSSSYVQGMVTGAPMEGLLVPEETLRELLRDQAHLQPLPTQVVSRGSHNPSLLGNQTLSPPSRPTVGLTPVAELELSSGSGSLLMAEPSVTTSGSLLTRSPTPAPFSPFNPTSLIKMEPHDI
Procedure, shortened: as §1

ELK4 = target: T5, ELK4 (Homo sapiens, UniProt P28324-2 1-405)
T5 sequence: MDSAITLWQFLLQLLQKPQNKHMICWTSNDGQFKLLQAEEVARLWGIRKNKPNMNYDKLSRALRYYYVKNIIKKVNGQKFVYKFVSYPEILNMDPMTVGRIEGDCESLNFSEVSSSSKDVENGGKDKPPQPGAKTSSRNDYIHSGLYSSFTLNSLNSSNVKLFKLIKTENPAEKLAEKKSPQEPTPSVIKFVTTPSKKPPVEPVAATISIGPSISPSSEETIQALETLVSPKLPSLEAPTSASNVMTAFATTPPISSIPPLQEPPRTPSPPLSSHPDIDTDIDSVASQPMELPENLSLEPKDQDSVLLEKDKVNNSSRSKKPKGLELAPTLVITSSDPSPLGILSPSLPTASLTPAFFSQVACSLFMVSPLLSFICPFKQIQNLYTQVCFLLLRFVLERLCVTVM
Procedure, shortened: as §1

ETV2 = target: T6, ETV2 (Homo sapiens, UniProt O00321 1-342)
T6 sequence: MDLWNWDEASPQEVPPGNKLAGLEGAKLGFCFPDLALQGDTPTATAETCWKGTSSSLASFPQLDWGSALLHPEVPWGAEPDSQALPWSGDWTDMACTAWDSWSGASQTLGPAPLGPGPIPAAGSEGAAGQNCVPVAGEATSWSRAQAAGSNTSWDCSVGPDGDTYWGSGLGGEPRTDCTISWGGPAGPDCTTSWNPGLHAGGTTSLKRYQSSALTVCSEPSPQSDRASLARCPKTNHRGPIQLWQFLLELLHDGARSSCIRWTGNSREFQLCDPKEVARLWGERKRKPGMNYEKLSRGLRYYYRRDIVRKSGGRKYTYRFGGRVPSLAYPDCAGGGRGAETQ
Procedure, shortened: as §1

ELF3 = target: T7, ELF3 (Homo sapiens, UniProt P78545 1-371)
T7 sequence: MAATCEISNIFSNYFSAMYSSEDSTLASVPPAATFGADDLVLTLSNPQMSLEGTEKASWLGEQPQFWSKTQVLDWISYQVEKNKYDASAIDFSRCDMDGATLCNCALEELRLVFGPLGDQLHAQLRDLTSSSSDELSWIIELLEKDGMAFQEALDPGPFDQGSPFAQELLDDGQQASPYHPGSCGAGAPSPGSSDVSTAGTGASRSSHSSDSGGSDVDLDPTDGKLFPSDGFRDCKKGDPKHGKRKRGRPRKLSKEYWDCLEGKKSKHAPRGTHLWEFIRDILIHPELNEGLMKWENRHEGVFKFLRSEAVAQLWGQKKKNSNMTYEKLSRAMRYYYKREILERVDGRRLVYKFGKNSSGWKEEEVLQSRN
Procedure, shortened: as §1

ETV1 = ETV1 (Homo sapiens, UniProt P50549 1-477)
Chain of ETV1 (P50549 whole entry): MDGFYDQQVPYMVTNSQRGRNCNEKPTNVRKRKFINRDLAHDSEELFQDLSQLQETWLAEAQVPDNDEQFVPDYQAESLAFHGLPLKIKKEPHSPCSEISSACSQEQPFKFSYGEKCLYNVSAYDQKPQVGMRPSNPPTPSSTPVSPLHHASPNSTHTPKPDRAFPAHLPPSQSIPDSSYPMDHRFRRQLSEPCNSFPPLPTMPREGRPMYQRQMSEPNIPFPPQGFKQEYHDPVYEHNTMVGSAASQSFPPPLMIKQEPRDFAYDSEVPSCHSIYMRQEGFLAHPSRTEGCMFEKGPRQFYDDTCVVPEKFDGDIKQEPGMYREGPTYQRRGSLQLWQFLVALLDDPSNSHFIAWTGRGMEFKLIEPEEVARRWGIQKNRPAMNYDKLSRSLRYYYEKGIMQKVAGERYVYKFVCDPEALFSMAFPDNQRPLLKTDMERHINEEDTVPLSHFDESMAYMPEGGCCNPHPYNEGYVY
Procedure, shortened: as §1

ERF = target: T8, ERF (Homo sapiens, UniProt P50548 1-548)
T8 sequence: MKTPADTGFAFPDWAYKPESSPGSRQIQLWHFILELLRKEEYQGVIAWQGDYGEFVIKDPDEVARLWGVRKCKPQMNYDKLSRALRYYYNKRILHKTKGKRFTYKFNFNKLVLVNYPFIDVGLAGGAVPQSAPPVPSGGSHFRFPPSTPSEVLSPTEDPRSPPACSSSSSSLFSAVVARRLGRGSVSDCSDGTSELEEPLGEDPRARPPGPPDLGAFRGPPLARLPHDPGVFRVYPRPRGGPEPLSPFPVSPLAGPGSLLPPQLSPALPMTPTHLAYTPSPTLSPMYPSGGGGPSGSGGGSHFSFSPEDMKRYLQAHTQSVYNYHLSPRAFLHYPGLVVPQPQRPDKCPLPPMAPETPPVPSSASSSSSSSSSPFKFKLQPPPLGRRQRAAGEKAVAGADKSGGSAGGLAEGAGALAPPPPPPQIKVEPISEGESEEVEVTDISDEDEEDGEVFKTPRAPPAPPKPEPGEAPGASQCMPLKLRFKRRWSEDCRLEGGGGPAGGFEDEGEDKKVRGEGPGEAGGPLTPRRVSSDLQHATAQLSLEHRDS
Procedure, shortened: as §1

ETV3L = target: T9, ETV3L (Homo sapiens, UniProt Q6ZN32 1-361)
T9 sequence: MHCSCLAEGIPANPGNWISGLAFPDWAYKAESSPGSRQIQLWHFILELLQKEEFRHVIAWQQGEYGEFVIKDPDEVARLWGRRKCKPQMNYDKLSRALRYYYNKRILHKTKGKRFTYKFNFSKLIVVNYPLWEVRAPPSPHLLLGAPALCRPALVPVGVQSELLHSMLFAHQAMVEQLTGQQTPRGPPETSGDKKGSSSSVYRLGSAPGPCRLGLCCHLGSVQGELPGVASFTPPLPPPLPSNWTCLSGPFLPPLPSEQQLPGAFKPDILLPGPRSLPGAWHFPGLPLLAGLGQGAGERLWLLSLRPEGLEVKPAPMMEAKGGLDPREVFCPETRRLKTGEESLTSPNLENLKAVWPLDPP
Procedure, shortened: as §1

SPDEF = target: T10, SPDEF (Homo sapiens, UniProt O95238 1-335)
T10 sequence: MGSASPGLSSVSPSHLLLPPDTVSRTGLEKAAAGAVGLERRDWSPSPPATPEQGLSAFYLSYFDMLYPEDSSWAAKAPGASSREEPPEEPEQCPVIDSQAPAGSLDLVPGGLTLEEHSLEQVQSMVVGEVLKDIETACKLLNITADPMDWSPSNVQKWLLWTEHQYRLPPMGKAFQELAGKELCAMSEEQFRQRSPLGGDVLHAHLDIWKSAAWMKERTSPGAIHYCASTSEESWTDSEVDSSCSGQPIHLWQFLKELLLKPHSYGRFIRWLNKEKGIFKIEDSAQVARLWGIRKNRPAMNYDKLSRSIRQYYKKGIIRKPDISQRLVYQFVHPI
Procedure, shortened: as §1

ETV7 = target: T11, ETV7 (Homo sapiens, UniProt Q9Y603 1-341)
T11 sequence: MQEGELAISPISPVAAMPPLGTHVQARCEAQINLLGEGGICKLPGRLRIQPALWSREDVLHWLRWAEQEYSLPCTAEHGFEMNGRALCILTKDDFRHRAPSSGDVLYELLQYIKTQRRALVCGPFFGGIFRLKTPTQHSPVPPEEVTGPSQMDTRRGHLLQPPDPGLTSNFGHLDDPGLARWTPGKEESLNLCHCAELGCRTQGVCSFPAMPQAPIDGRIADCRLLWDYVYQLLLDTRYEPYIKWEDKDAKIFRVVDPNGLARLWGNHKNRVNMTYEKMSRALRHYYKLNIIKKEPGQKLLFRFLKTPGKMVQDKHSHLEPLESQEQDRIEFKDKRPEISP
Procedure, shortened: as §1

ETV6 = ETV6 (Homo sapiens, UniProt P41212 1-452)
Chain of ETV6 (P41212 whole entry): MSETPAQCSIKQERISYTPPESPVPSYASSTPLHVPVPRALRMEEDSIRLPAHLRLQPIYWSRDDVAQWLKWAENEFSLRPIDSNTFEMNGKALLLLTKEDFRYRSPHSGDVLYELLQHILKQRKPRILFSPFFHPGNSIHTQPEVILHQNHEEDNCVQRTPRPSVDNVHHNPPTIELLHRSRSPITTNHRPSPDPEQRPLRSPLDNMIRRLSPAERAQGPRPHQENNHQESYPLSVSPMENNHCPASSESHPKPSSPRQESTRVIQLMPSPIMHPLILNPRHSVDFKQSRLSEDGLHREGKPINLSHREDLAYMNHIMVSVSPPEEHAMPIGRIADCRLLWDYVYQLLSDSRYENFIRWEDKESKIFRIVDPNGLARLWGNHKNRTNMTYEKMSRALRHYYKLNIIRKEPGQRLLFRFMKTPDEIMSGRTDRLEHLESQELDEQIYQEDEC
Procedure, shortened: as §1

Question: What does the source list for CATAAT?
Answer: binding signal (GABPA): 1.01 fold enrichment (6-mer frequency, TF over GST control); binding signal (ERG): 1.1 fold enrichment (6-mer frequency, TF over GST control); binding signal (ELF1): 1.02 fold enrichment (6-mer frequency, TF over GST control); binding signal (EHF): 1.13 fold enrichment (6-mer frequency, TF over GST control); binding signal (SPIB): 1.04 fold enrichment (6-mer frequency, TF over GST control); binding signal (FEV): 1.01 fold enrichment (6-mer frequency, TF over GST control); binding signal (ETV5): 1.09 fold enrichment (6-mer frequency, TF over GST control); binding signal (ELF4): 1.01 fold enrichment (6-mer frequency, TF over GST control); binding signal (ELK4): 1.03 fold enrichment (6-mer frequency, TF over GST control); binding signal (ETV2): 1 fold enrichment (6-mer frequency, TF over GST control); binding signal (ELF3): 1.01 fold enrichment (6-mer frequency, TF over GST control); binding signal (ETV1): 1.05 fold enrichment (6-mer frequency, TF over GST control); binding signal (ERF): 1.02 fold enrichment (6-mer frequency, TF over GST control); binding signal (ETV3L): 1.01 fold enrichment (6-mer frequency, TF over GST control); binding signal (SPDEF): 1 fold enrichment (6-mer frequency, TF over GST control); binding signal (ETV7): 1.02 fold enrichment (6-mer frequency, TF over GST control); binding signal (ETV6): 1.07 fold enrichment (6-mer frequency, TF over GST control)
